Measurements taken from PubChem BioAssay AID1159580 (chemical genetic matrix, 2015).
The whole screen tested about 5,500 compounds, of which about 2,000 (36%) were called active. Inconclusive results (about 18%) are left out. Cut-off read from the data, not from the text of the source: active = normalized growth mostly below about 0.91 (no sharp cut-off); inconclusive = no clear call, values can overlap the other calls; inactive = mostly above about 0.92. Some of the results follow.

Assay: chemical genetic growth profiling, strain panel (AID 1159580);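 note: tested at 20 µM; growth read once vehicle control cultures reached saturation at 30 °C; 1 = growth at the plate median or of vehicle wells; lower values mean less growth of the strain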
Settings: growth OD
[1] = S. cerevisiae deletion strains, locus YHR030C, strain SLT2, hits give low values
[2] = S. cerevisiae deletion strains, locus YJL187C, strain SWE1, hits give low values

Measured: normalized growth

O=[N+]([O-])c1ccc(C(O)C(O)CO)cc1 (configuration not stated)
inactive: S. cerevisiae deletion strains, locus YAL013W, strain DEP1, hits give low values 0.974 | S. cerevisiae deletion strains, locus YBR229C, strain ROT2, hits give low values 0.981 | S. cerevisiae deletion strains, locus YDL101C, strain DUN1, hits give low values 1.01 | S. cerevisiae deletion strains, locus YDR150W, strain NUM1, hits give low values 1 | S. cerevisiae deletion strains, locus YEL061C, strain CIN8, hits give low values 1 | S. cerevisiae deletion strains, locus YGR078C, strain PAC10, hits give low values 0.996 | [1] 1.07 | S. cerevisiae deletion strains, locus YHR087W, strain rtc3, hits give low values 0.958 | [2] 0.993 | S. cerevisiae deletion strains, locus YJR043C, strain POL32, hits give low values 0.987 | S. cerevisiae deletion strains, locus YJR075W, strain HOC1, hits give low values 0.988 | S. cerevisiae deletion strains, locus YLR039C, strain RIC1, hits give low values 0.974 | S. cerevisiae deletion strains, locus YLR058C, strain SHM2 (second series), hits give low values 0.988 | S. cerevisiae deletion strains, locus YLR085C, strain ARP6, hits give low values 0.986 | S. cerevisiae deletion strains, locus YLR262C, strain YPT6, hits give low values 0.963 | S. cerevisiae deletion strains, locus YML094W, strain GIM5, hits give low values 0.99 | S. cerevisiae deletion strains, locus YMR219W, strain ESC1, hits give low values 0.994 | S. cerevisiae deletion strains, locus YMR263W, strain SAP30, hits give low values 1 | S. cerevisiae deletion strains, locus YMR307W, strain GAS1, hits give low values 0.959 | S. cerevisiae deletion strains, locus YNL153C, strain GIM3, hits give low values 0.987 | S. cerevisiae deletion strains, locus YNL298W, strain CLA4 (second series), hits give low values 0.961 | S. cerevisiae deletion strains, locus YNL322C, strain KRE1, hits give low values 0.996 | S. cerevisiae deletion strains, locus YNR030W, strain Alg12, hits give low values 0.983 | S. cerevisiae deletion strains, locus YPL055C, strain LGE1, hits give low values 0.971 | S. cerevisiae deletion strains, locus YPL241C, strain CIN2, hits give low values 1 | S. cerevisiae deletion strains, locus YPR135W, strain CTF4, hits give low values 1.02 | S. cerevisiae strains, strain wild type, hits give low values 0.979

COP(=S)(OC)Oc1ccc(Sc2ccc(OP(=S)(OC)OC)cc2)cc1
inactive: S. cerevisiae deletion strains, locus YAL021C, strain ccr4, hits give low values 1 | S. cerevisiae deletion strains, locus YAL026C, strain drs2, hits give low values 1 | S. cerevisiae deletion strains, locus YAL030W, strain snc1, hits give low values 0.999 | S. cerevisiae deletion strains, locus YBL061C, strain skt5, hits give low values 1.01 | S. cerevisiae deletion strains, locus YBR009C, strain hhf1, hits give low values 1.01 | S. cerevisiae deletion strains, locus YBR023C, strain chs3, hits give low values 1.01 | S. cerevisiae deletion strains, locus YBR171W, strain sec66, hits give low values 0.992 | S. cerevisiae deletion strains, locus YBR231C, strain swc5, hits give low values 1 | S. cerevisiae deletion strains, locus YBR279W, strain paf1, hits give low values 1.01 | S. cerevisiae deletion strains, locus YCL011C, strain gbp2, hits give low values 1 | S. cerevisiae deletion strains, locus YCL016C, strain dcc1, hits give low values 1.01 | S. cerevisiae deletion strains, locus YCL061C, strain MRC1, hits give low values 1.01 | S. cerevisiae deletion strains, locus YCL069W, strain vba3, hits give low values 1.01 | S. cerevisiae deletion strains, locus YCR088W, strain abp1, hits give low values 0.994 | S. cerevisiae deletion strains, locus YDL005C, strain med2, hits give low values 0.998 | S. cerevisiae deletion strains, locus YDL040C, strain nat1, hits give low values 1 | S. cerevisiae deletion strains, locus YDR001C, strain nth1, hits give low values 1.01 | S. cerevisiae deletion strains, locus YDR069C, strain doa4, hits give low values 1.02 | S. cerevisiae deletion strains, locus YDR137W, strain rgp1, hits give low values 1.02 | S. cerevisiae deletion strains, locus YDR159W, strain sac3, hits give low values 0.994 | S. cerevisiae deletion strains, locus YDR195W, strain ref2 0.976 | S. cerevisiae deletion strains, locus YDR297W, strain sur2, hits give low values 1 | S. cerevisiae deletion strains, locus YDR334W, strain swr1, hits give low values 1.01 | S. cerevisiae deletion strains, locus YDR335W, strain msn5, hits give low values 1.01 | S. cerevisiae deletion strains, locus YDR392W, strain spt3, hits give low values 0.993 | S. cerevisiae deletion strains, locus YEL003W, strain gim4, hits give low values 1.01 | S. cerevisiae deletion strains, locus YEL037C, strain rad23, hits give low values 1 | S. cerevisiae deletion strains, locus YEL061C, strain CIN8 (second series), hits give low values 1 | S. cerevisiae deletion strains, locus YER015W, strain faa2, hits give low values 1 | S. cerevisiae deletion strains, locus YER016W, strain bim1, hits give low values 1 | S. cerevisiae deletion strains, locus YER111C, strain swi4, hits give low values 1 | S. cerevisiae deletion strains, locus YER155C, strain BEM2 (second series), hits give low values 1 | S. cerevisiae deletion strains, locus YFR010W, strain ubp6, hits give low values 1.01 | S. cerevisiae deletion strains, locus YGL167C, strain pmr1, hits give low values 0.998 | S. cerevisiae deletion strains, locus YGL173C, strain kem1, hits give low values 1 | S. cerevisiae deletion strains, locus YGL227W, strain vid30, hits give low values 1 | S. cerevisiae deletion strains, locus YGL240W, strain doc1, hits give low values 0.999 | S. cerevisiae deletion strains, locus YGL253W, strain hxk2, hits give low values 1 | S. cerevisiae deletion strains, locus YHR013C, strain ard1, hits give low values 0.986 | S. cerevisiae deletion strains, locus YHR027C, strain rpn1, hits give low values 1.01 | [1] 0.973 | S. cerevisiae deletion strains, locus YHR079C, strain IRE1, hits give low values 1.01 | S. cerevisiae deletion strains, locus YHR142W, strain chs7, hits give low values 1.01 | S. cerevisiae deletion strains, locus YJL092W, strain hpr5, hits give low values 1 | S. cerevisiae deletion strains, locus YJL095W, strain BCK1 (second series), hits give low values 1 | S. cerevisiae deletion strains, locus YJL095W, strain BCK1, hits give low values 0.999 | S. cerevisiae deletion strains, locus YJL115W, strain asf1, hits give low values 1 | S. cerevisiae deletion strains, locus YJL129C, strain trk1, hits give low values 1.02 | S. cerevisiae deletion strains, locus YJL154C, strain vps35, hits give low values 1.01 | S. cerevisiae deletion strains, locus YJL164C, strain tpk1, hits give low values 1.02 | S. cerevisiae deletion strains, locus YJL166W, strain qcr8, hits give low values 1.01 | [2] 1.01 | S. cerevisiae deletion strains, locus YJR066W, strain TOR1, hits give low values 0.946 | S. cerevisiae deletion strains, locus YKL160W, strain elf1, hits give low values 1 | S. cerevisiae deletion strains, locus YKR026C, strain gcn3, hits give low values 1 | S. cerevisiae deletion strains, locus YKR091W, strain srl3, hits give low values 0.997 | S. cerevisiae deletion strains, locus YLL001W, strain dnm1, hits give low values 1 | S. cerevisiae deletion strains, locus YLL026W, hits give low values 0.995 | S. cerevisiae deletion strains, locus YLL041C, strain sdh2, hits give low values 1 | S. cerevisiae deletion strains, locus YLR027C, strain aat2, hits give low values 1 | S. cerevisiae deletion strains, locus YLR113W, strain HOG1, hits give low values 0.977 | S. cerevisiae deletion strains, locus YLR221C, strain rsa3, hits give low values 1 | S. cerevisiae deletion strains, locus YLR258W, strain gsy2, hits give low values 1 | S. cerevisiae deletion strains, locus YLR262C, strain YPT6 (second series), hits give low values 1.04 | S. cerevisiae deletion strains, locus YLR320W, strain mms22, hits give low values 0.993 | S. cerevisiae deletion strains, locus YLR342W, strain FKS1, hits give low values 1.01 | S. cerevisiae deletion strains, locus YLR357W, strain rsc2, hits give low values 1.01 | S. cerevisiae deletion strains, locus YLR370C, strain arc18, hits give low values 1.01 | S. cerevisiae deletion strains, locus YLR384C, strain iki3, hits give low values 1 | S. cerevisiae deletion strains, locus YML120C, strain ndi1, hits give low values 1.01 | S. cerevisiae deletion strains, locus YMR058W, strain fet3, hits give low values 1.04 | S. cerevisiae deletion strains, locus YMR125W, strain sto1, hits give low values 1 | S. cerevisiae deletion strains, locus YMR129W, hits give low values 1.01 | S. cerevisiae deletion strains, locus YMR205C, strain PFK2, hits give low values 0.992 | S. cerevisiae deletion strains, locus YMR231W, strain pep5, hits give low values 1 | S. cerevisiae deletion strains, locus YNL071W, strain lat1, hits give low values 1.01 | S. cerevisiae deletion strains, locus YNL183C, strain NPR1, hits give low values 0.945 | S. cerevisiae deletion strains, locus YNL209W, strain ssb2, hits give low values 1.01 | S. cerevisiae deletion strains, locus YNL248C, strain rpa49, hits give low values 1 | S. cerevisiae deletion strains, locus YNL322C, strain KRE1 (second series), hits give low values 1 | S. cerevisiae deletion strains, locus YNR049C, strain mso1, hits give low values 1.01 | S. cerevisiae deletion strains, locus YOR001W, strain rrp6, hits give low values 1 | S. cerevisiae deletion strains, locus YOR070C, strain gyp1, hits give low values 1.01 | S. cerevisiae deletion strains, locus YOR080W, strain dia2, hits give low values 1 | S. cerevisiae deletion strains, locus YOR083W, strain WHI5, hits give low values 1.01 | S. cerevisiae deletion strains, locus YOR106W, strain vam3, hits give low values 0.999 | S. cerevisiae deletion strains, locus YOR231W, strain MKK1, hits give low values 0.984 | S. cerevisiae deletion strains, locus YOR265W, strain rbl2, hits give low values 1.02 | S. cerevisiae deletion strains, locus YOR270C, strain vph1, hits give low values 1.03 | S. cerevisiae deletion strains, locus YOR290C, strain snf2, hits give low values 1 | S. cerevisiae deletion strains, locus YPL051W, strain arl3, hits give low values 1.01 | S. cerevisiae deletion strains, locus YPL078C, strain atp4, hits give low values 1.01 | S. cerevisiae deletion strains, locus YPL106C, strain sse1, hits give low values 1.03 | S. cerevisiae deletion strains, locus YPL240C, strain hsp82, hits give low values 1 | S. cerevisiae deletion strains, locus YPL256C, strain CLN2, hits give low values 1.03
